Sampled rows, rich in hits. Any-hit rate of the full collection: about 21%.
Shiga inhibitor: A qHTS for Small Molecule Inhibitors of Shiga Toxin. Vero cells, Shiga toxin protein synthesis inhibition reporter. inhibition, % at 38.7 µM. hit rate 9.2% among 290,000; in the data active = inhibition mostly above about 28%, no sharp cut-off; inactive = mostly below about 43%; note: 0% is about no effect
Pf growth 48h: Primary qHTS for delayed death inhibitors of the malarial parasite plastid, 48 hour incubation | P. falciparum luciferase growth in erythrocytes, 48 h | Potency, µM (doses to about 28.7 µM), inactives show top-dose activity change, negative = inhibition, actives largely listed as inhibitors | hit rate 5.9% among 310,000 | AID 504832, 2011; note: potency is the fitted concentration of half-maximal effect; % is set by controls: 0 for no effect and ±100 for the full control effect
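Luciferase-expressing parasites in RBCs, 2% Hct / 0.1% parasitemia final; RPMI 1640 + 0.5% Albumax; 37 C, 5% CO2, one generation; luminescence read-out, lower signal = inhibition.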
NS1 function inh: qHTS Assay for Inhibitors of Influenza NS1 Protein Function; Potency, µM (top dose mostly 46.1 µM), inactives show at the top dose activity, positive = more growth; hit rate 0.4% among 270,000; calls by dose curve; note: potency is the fitted concentration of half-maximal effect; actives are rising curves; nearly all actives have a fitted effect of over 50% in size
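OD600 was taken as the measure of yeast growth restored by compound in an NS1-expressing S. cerevisiae strain. Cells had been washed out of glucose medium and diluted 1:100 into galactose -URA medium, pH 6.0.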
Pf growth 96h: Primary qHTS for delayed death inhibitors of the malarial parasite plastid, 96 hour incubation; Potency, µM (series often up to 28.7 µM), for the others: at the top dose activity change, negative = inhibition, hits mostly inhibitors; P. falciparum luciferase reporter growth, 96 h; hit rate 6.9% among 320,000; note: potency is the fitted concentration of half-maximal effect; % is set by controls: 0 for no effect and ±100 for the full control effect
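Two parasite generations (96 h, 37 C, 5% CO2) of compound exposure in infected erythrocytes (0.05% parasitemia, 2% hematocrit). Luciferase-reporter P. falciparum; decreased luminescence indicates inhibited growth, aimed at apicoplast-acting delayed death.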
CHX counter: Cycloheximide Counterscreen for Small Molecule Inhibitors of Shiga Toxin; cell reporter, cycloheximide protein synthesis inhibition counterscreen; hit rate 12% among 300,000; AID 2314, 2010; max response, %; in the data active = max response mostly above about 13%, no sharp cut-off; inactive = mostly below about 14%; note: read at 38.3 µM for the half of the compounds with a filed dose; 0% is about no effect
Sm TGR inh: qHTS Assay for the Inhibitors of Schistosoma Mansoni Peroxiredoxins; Potency, µM (series often up to 114 µM), for the others: top-dose activity change, negative = inhibition, actives largely listed as inhibitors; Schistosoma mansoni thioredoxin glutathione reductase (TGR), Q962Y6; hit rate 3% among 360,000; purified TGR, DTNB reduction, TNB absorbance 405 nm; AID 485364, 2010; note: potency is the fitted concentration of half-maximal effect; % is set by controls: 0 for no effect and ±100 for the full control effect; nearly all actives have a fitted effect of over 60% in size
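First, TGR (20 nM dispensed) and NADPH were mixed with compound. Second, a 15 min room-temperature incubation followed. Third, further NADPH and then DTNB were added to start the reaction. Finally, TNB absorbance was monitored kinetically.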
The depositor's hits bear a star; i = inactive; ? = inconclusive; . = no result given; ! = a repeat was not active; [ ] = dose if it differs, or a comment. Unless noted, calls come from the whole dose curve; as a rule, active = well fitted curve in the direction sought with a large enough effect; inconclusive = small, poorly fitted or top-dose-only effect, or another doubt; inactive = no such curve, though single readings can be large; an effect the other way counts as inactive or inconclusive.

SMILES | Shiga inhibitor | Pf growth 48h | NS1 function inh | Pf growth 96h | CHX counter | Sm TGR inh
N#Cc1ccc(C23CC4(C2)[C@H](CN(Cc2ccc(-c5ccccc5)cc2)[C@@H]4c2ccccc2)C3c2ccccc2)cc1 (some centres undefined) | -6 | 2% | 5% | ? | -2 | -27%
Cc1ccc(NC(=O)CCN2CC(C)OC(C)C2)cc1C (centres undefined) | 1 | 51% | 12% | 0% | -1 | 0%
COc1ccc2nc(C)cc(Nc3ccc(N4CCOCC4)cc3)c2c1 | -13 | 2.9µM* | -23% | 3% | -1 | -23%
S=C(NCCc1ccccn1)Nc1ccccc1 | 34* | 14% | . | 54% | 22* | 2%
CC(=O)c1c(C)[nH]c(C(=O)CSc2nnc(C3CCCCC3)n2N)c1C | -3 | 2.1µM* | 5% | . | 1 | 1%
COc1ccc(CNc2oc(COc3ccccc3Cl)nc2C#N)cc1 | 16 | . | -2% | 1.5µM* | 0 | ?
Fc1cnc(N2CCOCC2)nc1N1CCOCC1 | -3 | 6% | 7% | -9% | -1 | .
CC(=O)Nc1ccc2c(c1)OCCO2 | -2 | 57% | -22% | 31% | 0 | 9%
c1ccc2sc(SCc3ccc(-c4nnco4)cc3)nc2c1 | 73* | 0% | -15% | ? | 38* | -29%
Cc1ccc([N+](=O)[O-])cc1S(=O)(=O)N1CCn2cccc2C1c1ccc(F)c(F)c1 (centres undefined) | . | . | . | . | . | -10%
Cc1ccc(N2C(=O)CCSC23C(=O)N(Cc2ccccc2)c2ccccc23)cc1F (centres undefined) | . | . | . | . | . | 2%
O=C(NCCC1=CCCCC1)c1ccc(Br)o1 | 84* | -6% | -69% | -24% | 28* | 7%
O=C(NCc1ccc2c(c1)OCO2)c1ccc(-n2cnnn2)cc1 | -9 | 13% | -6% | 1.7µM* | -1 | 5%
Cc1ccccc1C(=O)NC1CCN(CC(=O)Nc2ccccc2Cl)CC1 | -9 | -13% | 7% | 0.93µM* | -1 | -6%
CC1(c2nnc(-c3ccccc3)o2)CC(c2cccc(Cl)c2)=NO1 (centres undefined) | -8 | 45% | -4% | 70% | -1 | 1%
COCCCN1C(=O)c2[nH]nc(-c3cc(C)cc(C)c3O)c2C1c1ccc(O)c(OC)c1 (centres undefined) | -4 | 9.3µM* | ? | ? | -1 | 0%
ClC(Cl)(Cl)c1nc2ccccc2n2nncc12 | -6 | 0.33µM* | -37% | ? | -3 | 2%
S=C(NCCc1ccccn1)Nc1cc(Cl)cc(Cl)c1 | -5 | ? | -9% | 13µM* | -1 | 8%
O=C1CC(N(O)c2ccccc2)C(=O)N1c1ccc(Cl)c(Cl)c1 (centres undefined) | 18 | 11% | -3% | 31% | 10* | ?
C/C(=N/NC(=O)c1ccc(Br)s1)c1ccncc1 | 31 | 39% | -19% | 27% | 16* | -25%
CC(C)CC(=O)Nc1nnc(SCC(=O)NCc2ccc3c(c2)OCO3)s1 | -9 | ? | . | ? | 13 | 9%
Cc1onc(-c2ccccc2)c1C(=O)Nc1nc2c(s1)CCCC2 | 50 | 9% | -14% | . | 32* | -1%
O=C(Nc1ccnn1C1CCN(CC2CC=CCC2)CC1)c1ccccc1Cl (centres undefined) | -8 | ? | -3% | 3% | -6 | -4%
CCOC(=O)C1=C(C)c2ccccc2N(S(=O)(=O)C(F)(F)F)C1C(=O)OCC (centres undefined) | i | . | . | . | 7 | .
O=C(CSc1ccccc1)NCC(c1ccco1)N1CCCCC1 (centres undefined) | . | ? | . | ? | . | -8%
SMILES | Shiga inhibitor | Pf growth 48h | NS1 function inh | Pf growth 96h | CHX counter | Sm TGR inh
O=C(NCCCN1CCOCC1)c1ccc2nc(Cc3cccc(Cl)c3)oc2c1 | -30 | -15% | 15% | -1% | 7 | -22%
COc1ccc(-n2c(SCC(N)=O)nc3sc4c(c3c2=O)CCN(C)C4)cc1 | 0 | ? | 24% | 2.1µM* | 5 | -17%
CCOC(=O)c1cc(-c2ccccc2)sc1NC(=O)C(C)OC(=O)c1ccncc1 (centres undefined) | 0 | 39% | -5% | -40% | -2 | 0%
Cc1[nH]c2ccccc2c1/C=N/Nc1ccc([N+](=O)[O-])cc1 | 77* | ? | 5% | -5% | 19* | -9%
O=C(NCc1ccccc1)c1ccc(CN(c2ccccn2)S(=O)(=O)c2ccccc2)cc1 | -13 | ? | -59% | ? | -2 | -2%
O=C(CCl)Nc1cn(-c2ccccc2)nc1-c1ccccc1 | 37 | ? | . | ? | 39* | 18µM*
Cc1ccc(NC(=O)CSc2nc3ccccc3c3nc(CCc4c(C)n[nH]c4C)nn23)c(C)c1 | . | . | . | . | . | -5%
O=[N+]([O-])c1cc(C(F)(F)F)ccc1N1CCN(S(=O)(=O)c2ccc3ccccc3c2)CC1 | -5 | ? | 25% | -33% | 2 | -1%
Cc1ccccc1Nc1c(-c2ccncc2)nc2ccc(Cl)cn12 | -21 | ? | -3% | -3% | -7 | 1%
Cc1onc(-c2cccc(Cl)c2Cl)c1C(=O)O/N=C(\N)c1ccc([N+](=O)[O-])o1 | 32 | ? | -3% | 10µM* | 9.1* | ?
CC1CCCN(CC(=O)Nc2ccc(S(=O)(=O)N3CCCCC3)cc2)C1 (centres undefined) | -5 | ? | 15% | 9.3µM* | -2 | -1%
O=C(Nc1ccccc1OC(F)F)c1cc2c(s1)CCC2 | 43* | 78% | -14% | 109% | 40* | -3%
N#Cc1ccc(-c2ccccc2)nc1Sc1ccc(F)cc1 | -8 | ? | 7% | -45% | 2 | 5%
CC(=O)N1CCOc2ccc(S(=O)(=O)N3CCN(c4cc(C)ccc4C)CC3)cc21 | 14 | 0% | 22% | 26% | -5 | -13%
COCCn1c(C)cc(O)c(C(c2ccccc2OC)N2CCCCC2)c1=O (centres undefined) | . | . | . | . | . | 10µM*
CC(NC(=O)c1cc(S(=O)(=O)N2CCCC2)ccc1Cl)c1ccccn1 (centres undefined) | . | 6% | . | -26% | . | -14%
Nc1ccc(C23CC4CC(CC(O)(C4)C2)C3)cc1 | 24 | 21% | 12% | 35% | 28* | 0%
COc1ccc(NC(=O)c2c(F)c(F)c(F)c(F)c2F)cc1Cl | 24 | -7% | -7% | . | 6 | 1%
O=C(Cn1ccn(-c2ccc(F)c(F)c2)c(=O)c1=O)NCc1ccccc1 | . | . | . | . | . | 2%
COc1ccc(S(=O)(=O)N2CCN(c3ccccn3)CC2)c(OC)c1 | -6 | 16% | -16% | 4.7µM* | 2 | 9%
O=C(COC(=O)C1COc2ccccc2O1)Nc1cccc(S(=O)(=O)N2CCCCC2)c1 (centres undefined) | -8 | 5% | . | -5% | -2 | -1%
Cc1ccc(N/N=C/c2cccnc2)cc1 | 84* | ? | -23% | ? | 53* | ?
COc1cc(OC)cc(C(=O)Nc2c(C)nn(-c3ccccc3)c2C)c1 | -18 | 2% | . | 5% | -3 | 9%

Screens as filed in PubChem BioAssay.
